This passage reports growth results from PubChem BioAssay (NCI).

Structures are written as SMILES. Compounds without any hit were thinned out: in the full panel of roughly 83,000, 20% have a hit.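 Assay: single dose, 48 h. Readout: percent growth (0 = no net growth; negative = cell death). Active: <10.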 Values without a mark were called inactive. Active and inactive are the calls of the source.

Common to all, as to assay: NCI-60 one-dose screen, 48 h (100 = growth as untreated, 0 = no growth, -100 = all killed)
Conditions in all cases: 10 µM unless noted

The test system of assay [1] is T-47D breast.
For assay [2], the system named is BT-549 breast.
For assay [3], the system named is MDA-MB-435 melanoma.
Assay [4] relates to SW-620 colon.
Assay [5] has as its system MCF7 breast.
Assay [6] concerns HCT-116 colon.
The subject of assay [7] is KM12 colon.

For the compound `Cc1cccc2nnc(-c3ccccc3)n12`, the growth is 115% in assay [1]; 98.9% in assay [2]; 112% in assay [3]; 112% in assay [4]; 97% in assay [5]; 104% in assay [6]. Besides, the growth in assay [7] was 108%.
In the case of `CC(C)N(Cc1ccccc1)c1c(S)ssc1=S`, the growth in assay [1] was 18.2%; in assay [2] it was -4.86% (active); in assay [3] it was 11.8%; in assay [4], 9.47% (active); in assay [5], 3.04% (active); in assay [6] it was 5.93% (active). In assay [7], the growth was 11.5%.
Consider `COc1ccc2cc(C3=CC(=O)CCC3)ccc2c1`, for which the growth in assay [1] was 59.6%; in assay [2], 97.1%; in assay [3], 93%; in assay [4], 117%; in assay [5], 110%; in assay [6], 92.5%. The growth in assay [7] was 109%.
With `CCN(CC)c1ccc(N=C2C=CC(=O)C=C2NC(C)=O)cc1`, the growth in assay [1] was 82.5%; in assay [2], 109%; in assay [3] it was 124%; in assay [4] it was 89%; in assay [5], 82.6%; in assay [6] it was 97.9%. Also, in assay [7], the growth is 98.6%.
For `O=C1C=CC(=O)N1c1ccccn1`, the growth in assay [1] was 106%; in assay [2], 104%; in assay [3], 116%; in assay [4], 101%; in assay [5] it was 100%; in assay [6] it was 96.8%. Also, the growth in assay [7] is 107%.
On to `O=C1CSC(c2ccccc2O)N1c1nnc(Cn2ccnc2)o1` (stereo unspecified), for which the growth in assay [1] was 60.6%; in assay [2], 64.5%; in assay [3] it was 13.4%; in assay [4], 61.5%; in assay [5], 47.9%; in assay [6], 50.8%. In addition, the growth in assay [7] was 45.1%.
Take `CCOc1cc(/C=C/C(=O)C(C(=O)/C=C/c2ccc(OC(=O)CNc3nc4ccccc4[nH]3)c(OCC)c2)C(=O)CNc2nc3ccccc3[nH]2)ccc1OC(=O)CNc1nc2ccccc2[nH]1`: the growth is 37.3% in assay [1]; -31.3% (active) in assay [2]; -37.6% (active) in assay [3]; -71.4% (active) in assay [4]; 0.893% (active) in assay [5]; -61.3% (active) in assay [6]. Besides, the growth in assay [7] was -70.8% (active).
Consider `CC(C)OP(=O)(OC(C)C)c1ncc(-c2ccc(C(F)(F)F)cc2)c(NC2CCCCCC2)n1`, for which the growth in assay [1] is -13.8% [33.3 µM] (active); in assay [2] it was -95% [33.3 µM] (active); in assay [3], -75.2% [33.3 µM] (active); in assay [4], -52.7% [33.3 µM] (active); in assay [5], 0.217% [33.3 µM] (active); in assay [6] it was -93.4% [33.3 µM] (active). For the same compound, the growth in assay [7] was -95.8% [33.3 µM] (active).
In the case of `O=C(CSc1nnc(-c2cc(-c3ccccc3)nc3ccccc23)o1)c1ccc(Br)cc1`, the growth in assay [1] was 102%; in assay [2], 96.9%; in assay [3], 104%; in assay [4] it was 107%; in assay [5] it was 111%; in assay [6], 101%. Moreover, the growth in assay [7] is 107%.
On to `O=C1c2cccc3c([N+](=O)[O-])ccc(c23)C(=O)N1CCCCl`, for which the growth was -48.4% [100 µM] (active) in assay [1]; -98.2% [100 µM] (active) in assay [2]; -89.3% [100 µM] (active) in assay [3]; -44.4% [100 µM] (active) in assay [4]; -65.5% [100 µM] (active) in assay [5]; -90.6% [100 µM] (active) in assay [6]. The growth in assay [7] was -81.3% [100 µM] (active).
As for `Cc1ccc(C2=NNC(c3sc(Cl)nc3Cl)C2)cc1` (stereo unspecified), the growth is 56.1% in assay [1]; 98% in assay [2]; 104% in assay [3]; 72.1% in assay [4]; 65.9% in assay [5]; 74.7% in assay [6]. Besides, the growth in assay [7] was 99.5%.
As for `CC(C)Sc1nc(-c2ccc(Br)cc2)c(C#N)c(N2CCCCC2)n1`, the growth is 94.3% in assay [1]; 109% in assay [2]; 95.7% in assay [3]; 102% in assay [4]; 93.1% in assay [5]; 100% in assay [6]. In addition, the growth in assay [7] is 95.9%.
As for `Cn1c(=O)c2[nH]c(=S)n(Cc3ccccc3)c2n(C)c1=O`, the growth in assay [1] is 98.8%; in assay [2], 106%; in assay [3], 119%; in assay [4], 100%; in assay [5], 101%; in assay [6] it was 98.2%. Moreover, the growth in assay [7] is 109%.
On to `COc1cc(/C=C/C(=O)c2c(C)n([O-])c3ccccc3[n+]2=O)cc(OC)c1OC`, for which the growth in assay [1] was 34.9%; in assay [2], 27.3%; in assay [3], 46.3%; in assay [4], 43.7%; in assay [5] it was 20.8%; in assay [6] it was 30.6%. The growth in assay [7] was 61.2%.
For `CCOC(=O)/C(=C/CC/C(C)=C/CC/C(C)=C/CCc1ccoc1)CC(=O)N1CCCCC1`, the growth in assay [1] was 27.7%; in assay [2], 88%; in assay [3], 34.1%; in assay [4] it was 64.6%; in assay [5], 32%; in assay [6] it was 44.9%. In assay [7], the growth is 49%.
In the case of `COc1ccc2ncccc2c1Cc1c(OC)ccc2ncccc12`, the growth in assay [1] is 59.8%; in assay [2], 90.3%; in assay [3] it was 12.4%; in assay [4], 40.5%; in assay [5], 57%; in assay [6], 59.2%. In addition, in assay [7], the growth was 52.1%.
As to `CC1CN(C2CCCCC2)C(=O)NC1=O` (stereo unspecified), the growth in assay [1] was 93%; in assay [2] it was 104%; in assay [3], 112%; in assay [4], 102%; in assay [5], 101%; in assay [6], 101%. In addition, the growth in assay [7] was 111%.
`C=C(CN1CCc2c([nH]c3ccccc23)C1)c1ccc(C(=O)Nc2ccon2)cc1`: the growth was 22.8% in assay [1]; 55.4% in assay [2]; 101% in assay [3]; 102% in assay [4]; 87.7% in assay [5]; 91.9% in assay [6]. In addition, the growth in assay [7] is 141%.
